Experimental data from PubChem BioAssay AID1159580 (chemical genetic matrix, 2015).
Hit rate of the full screen: of about 5,500 compounds, about 2,000 (36%) were called active. About 18% were inconclusive and are not listed. Cut-off read from the data, not from the text of the source: active = normalized growth mostly below about 0.91 (no sharp cut-off); inconclusive = no clear call, values can overlap the other calls; inactive = mostly above about 0.92. The list shows a part of the results.

Test: chemical genetic growth profiling, strain panel (AID 1159580);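 note: tested at 20 µM; growth read once vehicle control cultures reached saturation at 30 °C; 1 = growth at the plate median or of vehicle wells; lower values mean less growth of the strain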
Conditions: S. cerevisiae deletion strains, growth OD

Measured: normalized growth

CC1(C)CCCC2(C)C3C1[C@@H](O)C2(C)C[C@H]3O (stereo not given in full)
inactive: locus YAL021C, strain ccr4, active compounds read low 1.01 | locus YAL026C, strain drs2, active compounds read low 1.04 | locus YAL030W, strain snc1, active compounds read low 0.993 | locus YBL061C, strain skt5, active compounds read low 1.01 | locus YBR009C, strain hhf1, active compounds read low 1.03 | locus YBR023C, strain chs3, active compounds read low 1.01 | locus YBR171W, strain sec66, active compounds read low 1.04 | locus YBR231C, strain swc5, active compounds read low 1.03 | locus YBR279W, strain paf1, active compounds read low 1.03 | locus YCL011C, strain gbp2, active compounds read low 1.03 | locus YCL016C, strain dcc1, active compounds read low 1 | locus YCL061C, strain MRC1, active compounds read low 1.02 | locus YCL069W, strain vba3, active compounds read low 1.02 | locus YCR088W, strain abp1, active compounds read low 1.03 | locus YDL005C, strain med2, active compounds read low 1.03 | locus YDL040C, strain nat1, active compounds read low 1.01 | locus YDR001C, strain nth1, active compounds read low 1.03 | locus YDR069C, strain doa4, active compounds read low 0.992 | locus YDR137W, strain rgp1, active compounds read low 0.973 | locus YDR159W, strain sac3, active compounds read low 0.991 | locus YDR195W, strain ref2 1.02 | locus YDR297W, strain sur2, active compounds read low 0.985 | locus YDR334W, strain swr1, active compounds read low 1.03 | locus YDR335W, strain msn5, active compounds read low 0.995 | locus YDR392W, strain spt3, active compounds read low 0.941 | locus YEL003W, strain gim4, active compounds read low 1.03 | locus YEL037C, strain rad23, active compounds read low 1.03 | locus YEL061C, strain CIN8 (second series), active compounds read low 1.03 | locus YER015W, strain faa2, active compounds read low 1.03 | locus YER016W, strain bim1, active compounds read low 1.01 | locus YER111C, strain swi4, active compounds read low 1.03 | locus YER155C, strain BEM2 (second series), active compounds read low 1.02 | locus YFR010W, strain ubp6, active compounds read low 1.04 | locus YGL167C, strain pmr1, active compounds read low 1.01 | locus YGL173C, strain kem1, active compounds read low 1.03 | locus YGL227W, strain vid30, active compounds read low 1.03 | locus YGL240W, strain doc1, active compounds read low 1 | locus YGL253W, strain hxk2, active compounds read low 1.03 | locus YHR013C, strain ard1, active compounds read low 1.04 | locus YHR027C, strain rpn1, active compounds read low 0.998 | locus YHR030C, strain SLT2, active compounds read low 0.976 | locus YHR079C, strain IRE1, active compounds read low 0.983 | locus YHR142W, strain chs7, active compounds read low 1.01 | locus YJL092W, strain hpr5, active compounds read low 1.03 | locus YJL095W, strain BCK1 (second series), active compounds read low 0.988 | locus YJL095W, strain BCK1, active compounds read low 1 | locus YJL115W, strain asf1, active compounds read low 1.03 | locus YJL129C, strain trk1, active compounds read low 1.05 | locus YJL154C, strain vps35, active compounds read low 1.02 | locus YJL164C, strain tpk1, active compounds read low 1.01 | locus YJL166W, strain qcr8, active compounds read low 1.04 | locus YJL187C, strain SWE1, active compounds read low 0.985 | locus YJR066W, strain TOR1, active compounds read low 0.923 | locus YKL160W, strain elf1, active compounds read low 0.986 | locus YKR026C, strain gcn3, active compounds read low 1.02 | locus YKR091W, strain srl3, active compounds read low 1.02 | locus YLL001W, strain dnm1, active compounds read low 0.994 | locus YLL026W, active compounds read low 1.01 | locus YLL041C, strain sdh2, active compounds read low 0.995 | locus YLR027C, strain aat2, active compounds read low 1 | locus YLR113W, strain HOG1, active compounds read low 1.05 | locus YLR221C, strain rsa3, active compounds read low 1.02 | locus YLR258W, strain gsy2, active compounds read low 1.01 | locus YLR262C, strain YPT6 (second series), active compounds read low 1.04 | locus YLR320W, strain mms22, active compounds read low 1.07 | locus YLR342W, strain FKS1, active compounds read low 1.02 | locus YLR357W, strain rsc2, active compounds read low 1.04 | locus YLR370C, strain arc18, active compounds read low 1.01 | locus YLR384C, strain iki3, active compounds read low 1.02 | locus YML120C, strain ndi1, active compounds read low 1.01 | locus YMR058W, strain fet3, active compounds read low 1.03 | locus YMR125W, strain sto1, active compounds read low 1.04 | locus YMR129W, active compounds read low 1.03 | locus YMR205C, strain PFK2, active compounds read low 1.01 | locus YMR231W, strain pep5, active compounds read low 1.03 | locus YNL071W, strain lat1, active compounds read low 1.02 | locus YNL183C, strain NPR1, active compounds read low 0.963 | locus YNL209W, strain ssb2, active compounds read low 0.997 | locus YNL248C, strain rpa49, active compounds read low 0.996 | locus YNL322C, strain KRE1 (second series), active compounds read low 1.01 | locus YNR049C, strain mso1, active compounds read low 0.993 | locus YOR001W, strain rrp6, active compounds read low 1 | locus YOR070C, strain gyp1, active compounds read low 1 | locus YOR080W, strain dia2, active compounds read low 1.01 | locus YOR083W, strain WHI5, active compounds read low 0.999 | locus YOR106W, strain vam3, active compounds read low 0.985 | locus YOR231W, strain MKK1, active compounds read low 0.977 | locus YOR265W, strain rbl2, active compounds read low 1 | locus YOR270C, strain vph1, active compounds read low 1.08 | locus YOR290C, strain snf2, active compounds read low 0.985 | locus YPL051W, strain arl3, active compounds read low 1 | locus YPL078C, strain atp4, active compounds read low 1.01 | locus YPL106C, strain sse1, active compounds read low 1.06 | locus YPL240C, strain hsp82, active compounds read low 0.987 | locus YPL256C, strain CLN2, active compounds read low 1
